{"source": "PubChem BioAssay AID2360", "about": "(The Scripps Research Institute Molecular Screening Center, 2010)", "note": "Hit rate of the full screen: of about 1,900 compounds, about 85 (4%) were called active. The entries come from a sample that favours actives as a whole. Unmarked numbers belong to inactive results.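 Rule for the calls: active = mean PP5 inhibition over triplicate wells above about 9.5% taken from the earlier PP1 screen (limit read from the data); inactive = the rest.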", "data": [{"target": "Serine/threonine-protein phosphatase 5 (Homo sapiens) (UniProt P53041)", "sequence (P53041 whole entry, looked up)": "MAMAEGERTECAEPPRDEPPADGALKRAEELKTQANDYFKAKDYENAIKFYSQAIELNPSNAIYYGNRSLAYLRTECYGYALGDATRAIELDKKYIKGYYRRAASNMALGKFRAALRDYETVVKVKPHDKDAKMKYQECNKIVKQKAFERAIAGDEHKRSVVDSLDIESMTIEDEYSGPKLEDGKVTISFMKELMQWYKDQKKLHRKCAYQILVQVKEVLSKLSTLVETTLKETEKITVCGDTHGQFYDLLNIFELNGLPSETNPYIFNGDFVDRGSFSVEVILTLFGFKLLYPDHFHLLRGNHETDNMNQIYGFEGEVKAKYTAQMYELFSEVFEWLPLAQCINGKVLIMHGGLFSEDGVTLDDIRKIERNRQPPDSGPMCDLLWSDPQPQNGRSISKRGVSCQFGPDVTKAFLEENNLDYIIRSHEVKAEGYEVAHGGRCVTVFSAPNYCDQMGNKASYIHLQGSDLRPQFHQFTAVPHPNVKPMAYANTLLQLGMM", "experiment": "human PP5 catalytic subunit inhibitors – biochemical, fluorescence, triplicate, counter-screen for PP1 inhibitor project, confirmation (AID 2360)", "settings": "purified PP5c, OMFP fluorescence; at 6.7 µM; stronger effect = higher value", "values": [{"smiles": "O=C(O)c1ccccc1NC(=O)C1C2CCC(O2)C1C(=O)O", "note": "(stereo not drawn)", "inhibition": "17.6% (active)"}, {"smiles": "CCOP(=O)(OCC)C(O)c1ccc(OC)cc1OC", "note": "(stereo not drawn)", "inhibition": "-3.76%"}, {"smiles": "O=c1[nH]c(CN2CC=C(c3ccccc3)CC2)nc2scc(-c3cccs3)c12", "inhibition": "-3.01%"}]}]}
